High-throughput results: PubChem, several laboratories
VLA-4 inh = inhibition in a human VLA-4 binding assay. 330,000 compounds, 0.2% hits. VLA-4 expressing cells, ligand binding flow cytometry. inhibition, % (about 7 µM as worked out from the volumes in the protocol); in the data active = inhibition above about 50%
ABCB6 inh MLPCN = blocks the human ABCB6 transporter; Q9NP58; K562-ABCB6 porphyrin accumulation, flow cytometry, 1 h; hits give low values; fluorescence ratio to DMSO, % at 10 µM; 360,000 compounds, 0.19% hits; AID 602162;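 active = fluorescence ratio to DMSO below 75%, the collection mean minus 3 SD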;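 also: signal is porphyrin accumulated inside mitochondria; 100% equals median channel fluorescence of DMSO control wells; lower ratio means ABCB6 inhibition with less porphyrin fluorescence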
Target sequence (Q9NP58 whole entry, looked up): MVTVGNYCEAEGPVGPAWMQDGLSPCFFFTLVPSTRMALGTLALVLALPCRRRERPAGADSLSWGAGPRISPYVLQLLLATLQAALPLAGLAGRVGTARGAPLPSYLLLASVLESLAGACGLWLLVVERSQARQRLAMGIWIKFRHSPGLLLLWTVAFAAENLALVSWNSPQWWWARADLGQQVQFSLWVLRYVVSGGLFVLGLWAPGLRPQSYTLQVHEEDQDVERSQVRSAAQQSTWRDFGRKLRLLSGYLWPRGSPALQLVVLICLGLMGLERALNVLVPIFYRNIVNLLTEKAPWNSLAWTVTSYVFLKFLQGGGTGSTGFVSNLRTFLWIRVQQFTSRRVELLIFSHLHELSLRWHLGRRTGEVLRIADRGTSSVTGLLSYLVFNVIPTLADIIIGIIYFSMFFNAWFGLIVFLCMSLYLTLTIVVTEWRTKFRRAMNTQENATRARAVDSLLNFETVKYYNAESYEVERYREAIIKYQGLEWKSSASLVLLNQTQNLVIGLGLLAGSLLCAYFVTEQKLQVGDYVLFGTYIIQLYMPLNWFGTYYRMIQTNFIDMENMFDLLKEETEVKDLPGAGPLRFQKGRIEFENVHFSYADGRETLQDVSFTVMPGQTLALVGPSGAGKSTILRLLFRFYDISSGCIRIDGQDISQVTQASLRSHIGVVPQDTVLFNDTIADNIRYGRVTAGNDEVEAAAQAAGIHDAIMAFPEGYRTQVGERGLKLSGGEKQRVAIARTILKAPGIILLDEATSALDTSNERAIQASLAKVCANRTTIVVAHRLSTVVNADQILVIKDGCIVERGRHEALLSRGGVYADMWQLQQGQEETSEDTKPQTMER
Exocytosis inh = lytic granule exocytosis inhibition; TALL-104 LAMP-1 surface exposure, flow cytometry; cells stimulated with thapsigargin and PMA; inhibition, % at 10 µM; 360,000 compounds, 0.66% hits;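 active = inhibition above about 55%, limit read from the data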
CaV13 FRET inh = Primary screen for inhibitors of IQ motif and Ca2+-dependent inactivation inhibitor domain binding in CACNA1D, Förster resonance energy transfer in living cells, …; HEK cells, CFP/YFP FRET ICDI-IQ, plate reader, 10 min; percent FRET-ratio fall versus neutral wells; 340,000 compounds, 0.098% hits; inhibition, % at 12.3 µM;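 active = mean replicate inhibition of at least 30% and at least 1% of replicates passing that level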;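 also: 0% = median of the neutral control wells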
* hit, by the source's call; . = no result shown; + = active, no number; ! = not confirmed by another sample. Rows were chosen to be rich in hits. Some 1.1% of all compounds tested hit in one or more screens of this group.

SMILES	VLA-4 inh	ABCB6 inh MLPCN	Exocytosis inh	CaV13 FRET inh
C[C@H](CO)N1C[C@H](C)[C@@H](CN(C)S(=O)(=O)c2ccccc2)Oc2c(NC(=O)c3ccncc3)cccc2C1=O	12	100	-2	-11
COc1ccc(NC(=O)c2cc(-c3ccc(C)o3)nc3ccccc23)cc1OC	-11	95	64*	.
N#C/C(=C/c1ccc(N2CCOCC2)o1)c1nc2ccccc2[nH]1	-43	116	2	-3
O=C1NC(=NCc2ccccc2)NC1(c1ccccc1)c1ccccc1	.	98	1	-10
O=C(CCc1c[nH]c2ccccc12)OCC(=O)c1ccccc1	.	81	-14	36*
Cn1c2ccccc2c(=O)c2ccc(F)cc21	-8	97	0	186*
C#CCOCCOCCOCCNc1nc(N2CCN(C(=O)CCCCCCCCCCNC(=O)[C@H](CCCCN)n3cc(C[C@@H](C)CC)nn3)CC2)nc(N2CCN(C(=O)CCCCCCCCCCNC(=O)[C@@H]([C@H](C)O)n3cc(C)nn3)CC2)n1	-3	95	97*	.
COc1ccccc1/C=C1/C(=O)N(c2ccccc2)N=C1C	10	74*	-35	-3
Cc1cc(C)nc(/N=c2/ssnc2Cl)c1	28	106	82*	-2
COc1cc(/C=C(/C#N)C(=O)c2c(C)[nH]c3ccccc23)ccc1OCC#N	-7	100	57*	-18
Cc1[nH]c2ccc(-c3nnc(SCC(=O)NCc4ccco4)n3Cc3ccccc3)cc2c1C	-5	100	87*	.
CC(C)Oc1ccc(S(=O)(=O)N2CCOCC2)cc1NC(=O)Cc1cccs1	5	104	-4	-6
Cc1ccc(SCc2c(C(=O)N/N=C/c3ccc4c(c3)OCO4)nnn2-c2nonc2N)cc1	-7	97	79*	-2
CC1OC(CC(=O)O)CC2=C1C(=O)c1c(O)cccc1C2=O (stereo not given)	.	85	88*	-6
O=C(O)CCCCCN1C(=O)/C(=C\c2ccc(-c3ccc(Cl)cc3)o2)SC1=S	-58	143	87*	-4
CC1(Br)C(Sc2ccccc2[N+](=O)[O-])=Nc2ccccc21 (stereo not given)	.	98	72*	-12
CC(C)Oc1ccccc1OCCN(C)C	10	94	0	-3
Cc1ccccc1NC(=O)CSc1nc2n(n1)CCCCC2	16	103	2	-5
O=C(Cn1cc(COc2ccc(Cl)c(Cl)c2)nn1)NS(=O)(=O)c1ccccc1OC(F)(F)F	.	93	3	-18
S=C(NCc1ccccc1)NCc1ccc(CNC(=S)NCc2ccccc2)cc1	-8	99	4	-4
COc1ccc(NC(=O)C[C@H]2C(=O)N(C3CCCCC3)C[C@@H]2CSC)cc1	.	100	-1	-6
CCOc1ccc(Cl)cc1CNCCCSc1ncccn1	10	98	-3	-5
CCN1CCN(c2ccc(S(=O)(=O)N3CCCCC3)cc2NC(=O)Cc2ccc(Cl)c(Cl)c2)CC1	13	100	56*	.
Cc1ccc2cc(/C=C/C(=O)c3ccco3)c(Cl)nc2c1	6	92	95*	-5
CC1(C(=O)NS(=O)(=O)c2cccc(OC(F)F)c2)CCN1C(=O)Cc1ccccc1 (stereo not given)	.	96	-1	-5
SMILES	VLA-4 inh	ABCB6 inh MLPCN	Exocytosis inh	CaV13 FRET inh
Cc1ccccc1N1CCN(Cc2nc(Cc3ccccc3)no2)CC1	4	85	6	-2
CCc1nnc(NC(=O)C2CCCN2C(=O)Nc2ccccc2)s1 (stereo not given)	24	99	4	1
CN1CCc2c(sc(NC(=O)C3CCCCC3)c2C(N)=O)C1	0	93	5	+
Cc1ccc2nc3c(cc(C(N)=S)c(=N)n3CCCOC(C)C)c(=O)n2c1	3	110	14	34*
COc1cc(C(Nc2ccccn2)c2ccc3ccc(C)nc3c2O)cc(OC)c1O (stereo not given)	45	92	105*	.
COc1cc(/C=C(\C#N)C(=O)Nc2cccc(C(=O)O)c2)ccc1OCc1ccc(F)cc1	10	104	-4	-4
COc1cc(N=c2ssnc2Cl)c(OC)cc1Cl	3	104	99*!	-10
N#C/C(=C/c1ccc(N2CCOCC2)o1)c1ccc(Br)cc1	-289	363	67*	.
COc1ccc(NC(=S)N2CCC(c3nc4ccccc4[nH]3)CC2)c(OC)c1	34	66*	0	-8
COc1ccc(-n2c(C)c([N+](=O)[O-])c3ccc(O)c(CN4CCCCC4)c32)cc1	11	93	63*	-4
COc1ccc(/C=N/Nc2cc(N3CCCC3)nc(N3CCCC3)n2)cc1	-11	107	72*	-2
Cc1cc(N2CCN(CC(C)(C)O)C[C@H]2C)ccc1N1CCN(Cc2ccccc2)[C@H](C)C1	.	.	.	-9
CCOC(=O)C(=C1Nc2ccccc2N1)n1c(-c2ccco2)nc2ccccc21	.	99	98*	-6
COCc1cc(N2CCN(C(=O)OC(C)(C)C)C[C@H]2C)ccc1N1CC[C@H](O)C1	.	.	.	-6
Cc1ccc2nc3c(cc(C(=O)NCc4ccccc4)c(=N)n3CCCn3ccnc3)c(=O)n2c1	.	100	-1	+
N=C1S/C(=C\c2ccc(-c3cccc(Cl)c3)o2)C(=O)N1c1nccs1	20	121	73*	-6
Cc1c(-c2ccc(OCCN3CCCCC3)cc2)c(=O)oc2ccc3ccccc3c12	.	81	-7	-3
CC(O)CC(=O)OC[C@]12CC[C@H]3[C@@](C)(CC[C@H]4C(C)(C)CCC[C@]34C)[C@@H]1CC(C1=CC(=O)OC1O)O2 (stereo not given in full)	.	104	56*	.
Cc1cc(N2CCNC[C@H]2C)ccc1N1CCN(Cc2ccccc2)[C@@H](C)C1	.	.	.	-12
O=C(COc1ccc(F)cc1Cl)NC1CCCCCC1	17	88	0	-5
CC(=O)Nc1sc(N/N=C/c2ccccc2F)nc1-c1ccc(C)cc1	13	96	1	-4
O=c1c2c3nc4ccccc4nc3n(Cc3ccccc3)c2ncn1Cc1ccco1	.	105	93*	-3
CCCNC(=O)C1(C)CCN(Cc2cc(-c3ccccc3)on2)C1 (stereo not given)	.	95	-5	-6
C#CCN(C(=O)Nc1ccccc1)c1ccccc1	-11	96	2	-6
CC1(C)CC(=O)C(C=Nc2cccnc2/N=C/C2=C(O)CC(C)(C)CC2=O)=C(O)C1	7	106	4	129*
SMILES	VLA-4 inh	ABCB6 inh MLPCN	Exocytosis inh	CaV13 FRET inh
CC1CC(C)CN(C(=O)CNC(=O)c2ccc3ccccc3c2)C1 (stereo not given)	1	94	2	-2
Cn1cc(C(c2ccccc2OCC(=O)O)c2cn(C)c3ccccc23)c2ccccc21	-22	103	-8	45*
CCCCC(=O)OCC(=O)Nc1cccc(S(=O)(=O)NC2=NCCCCC2)c1	-2	98	2	-6
Cc1ccc(NCCC(=O)c2cccc([N+](=O)[O-])c2)c(C)c1	8	101	22	-4
O=[N+]([O-])c1ccc2c3n([n+]([O-])c2c1)CCN=C3c1ccc(Cl)cc1	27	111	78*	-5
CCc1nnc(NC(=O)C2CCCN(c3nc4ccccc4s3)C2)s1 (stereo not given)	6	99	-5	-8
CCOC(=O)C(=C1Nc2ccccc2N1)n1c(-c2cnccn2)nc2ccccc21	.	96	-3	-9
